Sampled rows, rich in hits. Any-hit rate of the full collection: about 4.5%.
Rpn11 inh: inhibitors of human proteasome Rpn11; O00487; human 26S proteasome, Ub4-pepOG fluorescence polarization; 20S core pre-blocked with epoxomicin; inhibition, % at 20 µM; hit rate 0.59% among 360,000; AID 588493;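 active means inhibition at 20 µM, scaled to each plate's controls, above about 33%, limit read from the data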
Target sequence (O00487 whole entry, looked up): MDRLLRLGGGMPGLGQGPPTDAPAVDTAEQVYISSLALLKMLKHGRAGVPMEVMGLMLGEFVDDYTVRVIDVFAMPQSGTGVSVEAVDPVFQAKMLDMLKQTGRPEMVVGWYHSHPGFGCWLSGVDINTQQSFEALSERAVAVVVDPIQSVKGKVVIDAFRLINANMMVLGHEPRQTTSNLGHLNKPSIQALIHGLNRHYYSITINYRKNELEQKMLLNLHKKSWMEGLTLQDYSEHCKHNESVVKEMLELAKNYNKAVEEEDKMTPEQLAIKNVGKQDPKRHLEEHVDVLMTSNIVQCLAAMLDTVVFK
EBNA-1 inhibitor: blocks EBNA-1 binding to DNA. EBNA-1 DNA binding, fluorescence polarization. inhibition, % at 14.8 µM. hit rate 0.34% among 300,000. AID 1950; in the data active means inhibition above about 28%
GRIN3A LBD mod: modulators (binders) of human NR3A ligand-binding domain. NR3A LBD differential scanning fluorimetry, Tm shift; 0% = protein alone, 100% = glycine-bound protein. Tm shift relative to glycine control, % at 25 µM. hit rate 2.5% among 340,000;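 active means melting temperature shift of at least 10% of the positive control shift, at one fixed dose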
ZTA DNA inh: ZTA (EBV) inhibition in EBNA-1 counter-screen | ZTA-DNA binding, fluorescence polarization | hit rate 0.15% among 320,000 | P03206 | inhibition, % at 11 µM; in the data active means inhibition above about 33%
Target sequence (P03206 whole entry, looked up): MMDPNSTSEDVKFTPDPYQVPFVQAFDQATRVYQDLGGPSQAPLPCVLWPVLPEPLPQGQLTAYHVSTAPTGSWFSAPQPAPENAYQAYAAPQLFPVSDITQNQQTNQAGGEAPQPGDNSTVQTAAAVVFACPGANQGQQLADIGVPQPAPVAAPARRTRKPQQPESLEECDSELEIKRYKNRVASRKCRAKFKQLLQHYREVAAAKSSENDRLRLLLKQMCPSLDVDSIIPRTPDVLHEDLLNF
dFosB act-1: mouse delta FosB homodimer activation. AID 493131. activation, % at 25 µM. hit rate 0.99% among 340,000. purified delta FosB, TAMRA-CDK5 oligo fluorescence polarization; percent of positive-control signal above neutral wells;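 active means mean activation above about 17%, with every replicate also reaching it, limit read from the data, passing the limit was not always enough; inconclusive means only one of the two conditions met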
TPT1 inhibitor: C. albicans TPT1 enzyme inhibition | recombinant caTPT1, FP RNA substrate dephosphorylation | inhibition, % at 5 µM | hit rate 0.81% among 300,000 | AID 1962;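 active means inhibition above the mean of all tested compounds plus 3 SD, set per screening campaign, cut at about 24% in these data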;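 further: plate controls were DMSO alone for no effect and ferristatin control at 100 nM for full effect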
dFosB act-2: activators of mouse delta FosB homodimer DNA binding; shares compounds with dFosB act-1; purified delta FosB, TAMRA-CDK5 oligo fluorescence polarization; normalised: neutral wells 0, positive control 100; activation, % at 24.9 µM; 2,400 tested, under 10 active; AID 588690;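 active means highest replicate activation at or above 34% and every replicate reaching that threshold; inconclusive means meets only one of the two criteria; inactive means meets neither criterion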;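 further: higher polarization means more probe DNA bound by delta FosB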
* = called active by the depositor; ? = inconclusive; . = not tested or not shown.

SMILES | Rpn11 inh | EBNA-1 inhibitor | GRIN3A LBD mod | ZTA DNA inh | dFosB act-1 | TPT1 inhibitor | dFosB act-2
COc1ccc(NC(=O)Nc2ccccc2OC)cc1 | -5 | -6 | -6 | -2 | -6 | 3 | .
COc1ccc(C(=O)Nc2ccc(Oc3nc(C)nc4sc(-c5ccccc5)cc34)cc2)cc1OC | -3 | -1 | -10 | 5 | 34* | -2 | -1
CCOC(=O)c1c(C)[nH]c(C(=O)OCC(=O)NCc2ccc(OC)c(OC)c2)c1C | -3 | . | 3 | -3 | 5 | . | .
CCOc1ccc(CCNC(=O)CCNC(=O)c2ccco2)cc1OCC | -6 | -5 | -1 | -4 | -1 | -3 | .
O=C(COC(=O)c1cc(=O)[nH]c2ccccc12)Nc1nc(-c2ccc(F)cc2)cs1 | 4 | . | 1 | . | 41* | . | 2
O=C(Nc1ccc(-c2nc3ccccc3[nH]2)cc1)c1ccc(N2C(=O)CCC2=O)cc1 | 0 | 11 | 24* | 25 | 25* | 0 | 3
Cc1cc(NC(=O)COc2ccccc2)ccc1Cl | 0 | 0 | -9 | -10 | -7 | -1 | .
CCOc1ccc(NC(=O)c2cn(-c3ccc(OCC)cc3)c(=O)c3cc(OC)c(OC)cc23)cc1 | 7 | -15 | -1 | -8 | 20* | 3 | 1
O=C(CSc1nc2ccc(Cl)cc2[nH]1)NC1CCCc2ccccc21 (stereo unspecified) | 8 | -6 | -31 | -10 | 19* | 5 | 5
N#CCC(=O)N/N=C/c1cn(Cc2ccc(Cl)c(Cl)c2)c2ccccc12 | 3 | -13 | 31* | -7 | 51* | -2 | -1
CC(=O)c1ccccc1NC(=O)C1CCCN(C(=O)c2ccc(Cl)cc2)C1 (stereo unspecified) | 2 | . | -2 | -7 | -15 | . | .
COc1ccc(CCC(=O)Nc2ccc(-c3noc(-c4ccc(OC)c(OC)c4)n3)cc2)cc1 | 2 | -1 | 1 | 17 | 29* | -1 | 3
CCN1CCN(c2c(C=O)c(Cl)nc3ccc(OC)cc23)CC1 | -2 | -12 | -4 | -5 | 27* | 1 | 2
O=C(Nc1ccccc1)c1cc2ccccc2o1 | -8 | -4 | -14 | -17 | -7 | 2 | .
Cc1ccc(C2=NOC3(CC(=O)N(c4ccccc4)C3=O)C2)cc1 (stereo unspecified) | 0 | 3 | 2 | -12 | -6 | -5 | .
COc1ccc(C=O)cc1CSc1ccccn1 | 2 | -7 | -1 | -2 | -1 | 0 | .
COc1ccc(CC(=O)NCCc2ccc(OC)c(OC)c2)cc1 | -5 | 13 | 2 | 17 | -3 | 0 | .
O=C(NCCc1ccccc1)C1CCCN1C(=O)Nc1ccc(Cl)cc1 (stereo unspecified) | -3 | -7 | 1 | 6 | -3 | 0 | .
COc1ccc(NC(=O)CCNS(=O)(=O)c2cc(Br)cnc2N)cc1OC | 7 | 3 | 3 | -8 | -3 | -6 | .
O=C(CCc1ccccc1)N1CCCC(Nc2ccc(F)cc2)C1 (stereo unspecified) | 1 | -11 | 1 | 1 | 1 | -1 | .
Cc1noc(C)c1CSCC(=O)N(C)CC(=O)Nc1ccc(Cl)cc1 | 18 | -4 | 3 | -5 | -8 | 1 | .
COC(=O)c1cc(NC(=O)C2CC(=O)NC(=NCc3ccc(OC)cc3)S2)cc(C(=O)OC)c1 (stereo unspecified) | -1 | -10 | -2 | -1 | 37* | 3 | -5
COc1ccc(N2CCN(C(=O)CNC(=O)Cc3ccccc3)CC2)cc1 | 0 | 12 | -1 | -1 | -10 | 2 | .
Cc1c(C(=O)NNC(=O)c2ccccc2O)oc2ccc(Br)cc12 | 9 | 13 | -3 | 2 | 37* | 5 | 0
COc1ccc2oc(-c3ccc(C)c(NC(=O)c4ccc(N5CCOCC5)c([N+](=O)[O-])c4)c3)nc2c1 | -2 | -4 | -5 | -6 | 22* | 2 | 3
SMILES | Rpn11 inh | EBNA-1 inhibitor | GRIN3A LBD mod | ZTA DNA inh | dFosB act-1 | TPT1 inhibitor | dFosB act-2
O=C(N/N=C/c1ccc([N+](=O)[O-])o1)C(=O)Nc1ccc(C(=O)O)cc1 | -5 | 3 | -1 | -8 | 1 | -3 | .
CN(CC(=O)Nc1ccc(S(=O)(=O)N2CCOCC2)cc1)Cc1ccc(F)cc1 | -1 | . | -3 | 5 | -12 | . | .
COc1ccc(NC(=O)Cn2cc(C(=O)c3ccco3)c3ccccc32)cc1 | -5 | -4 | -1 | 0 | 45* | 1 | 2
CCCOc1ccc(C2c3c(oc4cc(C)c(C)cc4c3=O)C(=O)N2CCCN(C)C)cc1 (stereo unspecified) | -9 | -9 | -2 | 0 | 28* | 5 | 2
O=C(NCCCN1CCOCC1)c1cc(-c2ccccc2)nc2ccccc12 | -3 | 2 | 1 | 2 | -4 | 3 | .
COCc1c(C(=O)N2CCc3ccccc32)oc2ccccc12 | 7 | 7 | 1 | 1 | -8 | -2 | .
COc1cc2cc(CCOC(=O)c3ccco3)oc(=O)c2cc1OC | -5 | . | -2 | 6 | -5 | . | .
O=C(CCNC(=O)c1ccccc1Cl)NCCc1ccc(Cl)cc1 | 1 | -6 | -3 | -4 | -6 | -3 | .
CCN1/C(=C\C(C)=O)Sc2ccc(OC)cc21 | -1 | 9 | -13 | -13 | 6 | 0 | .
COc1ccc(CN(C)CC(O)COc2ccc(-c3ccccc3)cc2)cc1OC (stereo unspecified) | -9 | 20 | -2 | -3 | 19* | -3 | -8
S=C(NCc1ccc2c(c1)OCO2)Nc1ccc(-c2nc3ccccc3[nH]2)cc1 | 3 | 12 | 26* | 6 | 32* | -2 | -9
c1nc(NCc2ccc3c(c2)OCO3)c2cc(-c3ccc4c(c3)OCCO4)ccc2n1 | -7 | . | -33 | . | 39* | . | 3
O=C(O)CC/C(=N/NC(=O)CNC(=O)c1ccc2c(c1)OCCO2)c1ccccc1 | 5 | -7 | -1 | -13 | 5 | 3 | .
CC(=O)NC(c1ccccc1)c1cc([N+](=O)[O-])c2cccnc2c1O (stereo unspecified) | 38 | -3 | -7 | -1 | -14 | -1 | .
Cc1ccnc(NC(=O)CCC2COc3ccccc3O2)c1 (stereo unspecified) | 1 | -5 | 0 | -14 | -3 | -6 | .
Cc1cc(NC(=O)/C=C/c2ccco2)ccc1NC(=O)c1ccccc1 | 1 | -3 | 0 | -11 | -6 | 0 | .
C#CCn1c(=NC(=O)c2ccc(S(=O)(=O)N3CCc4ccccc4C3)cc2)sc2cc(S(N)(=O)=O)ccc21 | 11 | 15 | -4 | 22 | 51* | -3 | 3
